High-throughput results: PubChem BioAssay, several laboratories
Most compounds without a hit are left out; they make up all but 1.6% or so of the library.
NSD2 inh = NSD2 histone methyltransferase inhibitors, primary screen, biochemical, AlphaScreen, single concentration, set 2; NSD2 peptide methylation, 120 min; inhibition, % at 12.5 µM; 0.54% of 310,000 active; Histone-lysine N-methyltransferase NSD2 (Homo sapiens), O96028; in the data active = inhibition above about 50%
SIRT5 block = SIRT5 desuccinylase inhibitors, primary screen, biochemical, fluorescence imaging, single point, set 5; AID 652115, 2013; Purified SirT5, succinyl-peptide AMC, trypsin-coupled fluorescence; inhibition, % at 15 µM; 1.1% of 330,000 active; in the data active = inhibition above about 15%
CASP6 VEID inh = human caspase-6 inhibitors, primary screen, biochemical, VEID-R110 fluorescence, single point, set 2; inhibition, % at 12.5 µM; P55212; 0.53% of 350,000 active; purified caspase-6, Z-VEID-R110 cleavage fluorescence;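 active = mean inhibition across replicates at least about 35%, with every replicate also reaching that limit, limit read from the data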
Target sequence (P55212 24-179 limits assumed): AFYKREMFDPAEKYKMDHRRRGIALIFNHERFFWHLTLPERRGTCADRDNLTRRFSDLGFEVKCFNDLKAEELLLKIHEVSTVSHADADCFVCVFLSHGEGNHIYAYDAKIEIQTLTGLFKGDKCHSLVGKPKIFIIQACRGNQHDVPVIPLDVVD
Target sequence (P55212 194-293 limits assumed): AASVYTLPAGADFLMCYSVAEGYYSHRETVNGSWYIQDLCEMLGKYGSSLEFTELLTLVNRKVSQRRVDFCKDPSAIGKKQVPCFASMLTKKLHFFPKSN
UBC9 SUMO inh = inhibitors of in vitro SUMOylation cascade, primary screen, biochemical, HTRF, uHTS | SUMO-conjugating enzyme UBC9 (Homo sapiens), P63279 | HTRF SUMOylation assay, SAE1/SAE2 + UBC9 | inhibition, % at 35 µM | 0.36% of 290,000 active | AID 2006, 2009; in the data active = inhibition above about 50%, passing the limit was not always enough
Target sequence (P63279 whole entry, looked up): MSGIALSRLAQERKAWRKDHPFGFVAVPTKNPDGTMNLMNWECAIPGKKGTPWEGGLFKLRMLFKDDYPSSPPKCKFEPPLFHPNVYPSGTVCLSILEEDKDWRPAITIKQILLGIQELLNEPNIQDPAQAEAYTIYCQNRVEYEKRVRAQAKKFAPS
Alpha artifact = AlphaScreen signal interference with preloaded methylated product, dose response, artefact control for NSD2 inhibitor project, biochemical, cherry-picked samples; shares compounds with NSD2 inh; AlphaScreen artifact counterscreen, preloaded methylated H4 peptide; AC35, µM (titrated, usually from 10 µM); 9.4% of 1,500 active; AID 1053174, 2014; call rule not given here
Numbers stand for hits; n = inactive; x = not tested or not shown; + = active, no number.

SMILES	NSD2 inh	SIRT5 block	CASP6 VEID inh	UBC9 SUMO inh	Alpha artifact
Cc1ccc(-c2cc(C(F)(F)F)n3nc(C(=O)N4CCN5CCCC5C4)cc3n2)cc1 (stereo unspecified)	75.0	n	n	n	n
CCN(CC)Cc1c(O)c(Cl)cc2c(C)cc(=O)oc12	112.2	x	n	n	n
CCOC(=O)C1CCN(c2nc(N)c3c(N)nc(SCC(=O)O)cc3c2C#N)CC1	101	n	65	100	n
CN(C1=C(N2CCOCC2)C(=O)c2ccccc2C1=O)c1ccccc1	76.0	x	x	n	2.92µM
O=C(Nc1nnc(SCc2ccc(F)cc2)s1)c1ccccn1	65.1	n	n	n	n
COc1ccc(CN(C)CC(=O)Nc2c(C)cccc2C)c(OC)c1	n	n	n	n	x
CN(C)CC(=O)N1CC2(C1)[C@H](c1ccccc1)[C@H](CO)N2C(=O)C1CCCC1	x	n	n	x	x
CCCc1cn(CC[C@@H]2CC[C@H](NC(=O)C3CCCCC3)[C@H](CO)O2)nn1	x	n	n	x	x
CCOc1ccc2[nH]c3c(NCCN(CC)CC)ncnc3c2c1	103	n	n	n	n
O=C(C1CCCCC1)N1CC(=O)N2[C@H](CO)[C@@H](c3ccc(Br)cc3)[C@@H]2C1	x	n	n	x	x
Cc1ccccc1N(C(=O)c1snc(C(N)=O)c1N)C(C)C(=O)NC1CCCCC1 (stereo unspecified)	78.2	n	n	n	n
O=C1/C(=C\c2ccco2)SC(=S)N1c1ccccc1	n	x	x	n	x
O=C1C=C(N(CCO)Cc2ccccc2)c2ccccc2C1=O	76	x	x	64	n
Cc1cccnc1Nc1nc(-c2ccc(O)c(O)c2)cs1	51.3	n	n	n	n
CCN(CC)CCOc1ccc(C=NNc2nc3c([nH]2)c(=O)n(C)c(=O)n3C)cc1	51.5	x	n	x	n
O=C1CCCC(O)=C1N=Nc1ccc(C(=O)O)cc1	96	33	38	n	n
Cc1cc(C)cc(NC(=O)N2CCCN(c3ncccc3[N+](=O)[O-])CC2)c1	n	n	n	n	x
COC(=O)c1c(NC(=O)/C=C/C(=O)O)sc(C)c1-c1ccc(C)cc1	n	n	n	n	x
CCOC(=O)[C@]12CCCC=C1N(CCC1=CCCCC1)C(=O)[C@H](CC(=O)NCCc1ccccc1OC)C2	x	n	n	x	x
Cc1nnc(N/N=C/c2ccccc2O)n1N	101.1	n	50.1	n	n
O=C(c1cccn2c(=O)c3cc(Br)ccc3nc12)N1CCN(c2ccccn2)CC1	n	x	x	n	x
C[C@H]1CN([C@@H](C)CO)C(=O)c2cc(NS(=O)(=O)c3cccs3)ccc2O[C@@H]1CN(C)Cc1ccc(C(F)(F)F)cc1	x	n	n	x	x
COc1ccc(NC(=O)N(C)C[C@H]2OCCCC[C@H](C)Oc3ccc(N(C)C)cc3C(=O)N([C@H](C)CO)C[C@H]2C)cc1	x	n	n	x	x
CNC[C@H]1Oc2cc(C#Cc3ccccn3)ccc2S(=O)(=O)N([C@H](C)CO)C[C@H]1C	x	n	n	x	x
CN1C(=O)C(CCC(=O)O)NC1=S (stereo unspecified)	76.7	n	n	n	n
SMILES	NSD2 inh	SIRT5 block	CASP6 VEID inh	UBC9 SUMO inh	Alpha artifact
O=C(/C=C/c1ccc(OCCCF)cc1)N1CCN(Cc2ccccc2)CC1	70	n	n	n	n
C[C@@H]1CN([C@@H](C)CO)C(=O)Cc2cc(NC(=O)c3ccncc3)ccc2O[C@H]1CN(C)CC1CCCCC1	x	n	n	x	x
CCC(=O)N(C)C[C@@H]1Oc2cc(C#CC3CCCCC3)ccc2S(=O)(=O)N([C@@H](C)CO)C[C@H]1C	x	n	n	x	x
Oc1ccc(NCc2cccc(OCc3ccc(F)cc3)c2)cc1	59	n	38	74	n
O=C(Nc1nc2ccccc2[nH]1)c1ccc(F)cc1	n	n	n	n	x
C[C@@H]1CN([C@@H](C)CO)C(=O)c2cc(NC(=O)Nc3ccc(F)cc3)ccc2O[C@H]1CN(C)S(=O)(=O)c1ccc(Cl)cc1	x	n	n	x	x
CC1=C(/C=C/C(C)=N\NC(=O)c2ccncc2)C(C)(C)CCC1	n	n	n	n	x
CCc1ccc(-c2cc(C)no2)cc1S(=O)(=O)N1CCN(c2ccc(F)cc2)CC1	50.3	n	n	n	n
O=C(Nc1ccccc1)OCCCCOC(=O)Nc1ccccc1	55	n	n	x	n
CCCCNC1=CC(=O)C(=O)c2ccccc21	140	n	n	91	n
C[C@H]1CN([C@@H](C)CO)C(=O)c2cc(C#CC3CC3)cnc2O[C@H]1CN(C)S(=O)(=O)c1cccc(F)c1	x	n	n	x	x
NC(=S)n1[nH]c(-c2ccc([N+](=O)[O-])cc2)c(N=Nc2ccccc2[N+](=O)[O-])c1=O	n	n	n	n	x
C[C@H]1CN([C@@H](C)CO)C(=O)CCCn2nncc2CO[C@@H]1CN(C)Cc1ccccc1C(=O)O	x	n	n	x	x
CCCn1c2c(c(O)c(C(=O)NCCCN(CC)CC)c1=O)CCCC2	58.9	x	x	n	n
COCC#Cc1cnc2c(c1)C(=O)N([C@H](C)CO)C[C@H](C)[C@@H](CN(C)C)O2	x	n	n	x	x
O=C(C[C@H]1CC[C@@H](NC(=O)CN2CCOCC2)[C@@H](CO)O1)NCc1cccc(F)c1	x	n	n	x	x
S=C(Nc1ccc2nsnc2c1)N1CCCC1	141.0	n	46.9	n	n
Cc1nnc(N/N=C/c2ccc(-c3ccccc3F)o2)n1N	85.2	n	n	n	n
CCN(CC)CCCN(Cc1cc2cc(OC)c(OC)cc2[nH]c1=O)C(=O)Nc1ccccc1	50.9	x	x	n	n
Cc1ccc(N2CCOCC2)c2c1C(=O)c1ccccc1C2=O	57.1	n	n	n	4.29µM
COc1ccccc1C(=O)N1C[C@H]2[C@@H](c3ccccc31)[C@@H](CO)N2C(=O)Cc1cccnc1	x	n	n	x	x
O=C(Nc1ccc(Cl)c(Cl)c1)N[C@H]1CC[C@@H](CCn2cc(C3CC3)nn2)O[C@@H]1CO	x	n	n	x	x
O=C1c2cccc(NCCCNCCO)c2C(=O)c2cccc(NCCCNCCO)c21	87.7	x	n	x	4.17µM
Cc1ccc(-c2nn(-c3ccccc3)cc2/C=C2\SC(=S)N(CC(=O)O)C2=O)cc1	x	n	n	n	x
CCCCNC1=CC(=O)C(NCCCC)=CC1=O	n	n	n	x	x
SMILES	NSD2 inh	SIRT5 block	CASP6 VEID inh	UBC9 SUMO inh	Alpha artifact
O=C(Nc1cccc(S(=O)(=O)Nc2ccccc2F)c1)c1ccc2ccccc2n1	n	n	n	n	x
COc1ccc(CNC(=O)CN(c2ccc(C)cc2)S(=O)(=O)c2c(C)noc2C)cc1	63.3	n	n	n	n
Cc1nnc(N/N=C\c2ccc(-c3ccccc3[N+](=O)[O-])o2)n1N	93.1	n	n	n	n
O=C1C=C(N2CCOCC2)c2ccccc2C1=O	+	n	99.7	95.6	n
C[C@@H]1CN([C@@H](C)CO)S(=O)(=O)c2ccc(-c3cccnc3)cc2O[C@@H]1CN(C)C	x	n	n	x	x
C[C@@H](NC(=O)C[C@H]1C[C@@H]2c3cc(NC(=O)C4CCOCC4)ccc3O[C@@H]2[C@H](CO)O1)c1ccccc1	x	n	n	x	x
N#Cc1c2nc3ccccc3nc2n2cc(NC(=O)c3ccc(F)cc3)ccc12	73.4	n	n	x	n
COc1cc(C(=O)c2nccc3cc(OC)c(OC)cc23)c([N+](=O)[O-])cc1OC	54	n	n	87	n
